# Measured values published in paper PMC12136788.
# Positions count from the first letter of the chain named. Whole data set: some 5,800 sequences, median “enrichment r” near 0.68, cut for the highest 2% near 11. The list comes from a sample in which the highest values are over-represented; it also holds similar and randomly drawn sequences.
# B1: chr1:9729969:9730061:-|3pUTR|ENSG00000171603|msi1_unk|total|mutant (ssRNA)
# RNA: GGGAGUUCUACAGUCCGACGAUCGUUUUUAUUUUUUCCAAACCCGUGCAUGUAUAAAUAAUGGCAGGAUGGGGGGUACUGUGCCGAUGAUUAACUGACUUUUUAAUAUUUUGUAAAUAAAUCGGAUUCCUUGUGUCCUUUGUGCAACAGAGGAUUGAGCAUCA
# B2: chr10:16593140:16593241:-|3pUTR|ENSG00000148484|unk|FALSE|unique (ssRNA)
# RNA: GGGAGUUCUACAGUCCGACGAUCUUAUUUUUCUUUUCACUCUCUUUCUAAUGCUUCCCACCUUACCUUUUAGAUUCUUUUGCUAGGUGGGAGAUUGUUAUAAGGUCUUUAAACCAUUUCCAUUUGUUUCUUUAACAUUACCAACAACAGAGGAUUGAGCAUCA
# B3: chr1:93361585:93361687:+|3pUTR|ENSG00000117505|unk|total|mutant (ssRNA)
# RNA: GGGAGUUCUACAGUCCGACGAUCUUUAACUUGCCGUUACCGUUUACUUAUUGUUUUCCGAAUUACUUUUACAUUUUCCCAACCCGAUGGCCCCGAGUCCAACAUUACCUUUUGAGAUGACAUUAUUGUCUCCAUAAUUGAGUGCAACAGAGGAUUGAGCAUCA
# B4: chr1:180885316:180885399:+|3pUTR|ENSG00000143324|msi1_unk|FALSE|overlapping (ssRNA)
# RNA: GGGAGUUCUACAGUCCGACGAUCUUGGCAGCCAUUUCUCCCAGCAGUUUUAAAGGAUGAACAUUGGAUUUCAUGCCAUCCCAUAGAAAACCUGUUUUAAAAUUUUAGGGAUCUUUACUUGGUCAUACAUGAAAAGUACACUGCCAACAGAGGAUUGAGCAUCA
# B5: chr11:113276847:113276948:+|3pUTR|ENSG00000149294|msi1|FALSE|unique (ssRNA)
# RNA: GGGAGUUCUACAGUCCGACGAUCAGAAGGGAAAAGCCAGCCCUUUGUAUAGAAAUUUUGCUUUUUUUUCCCUCAUUCUACUUUAGAACUGCAAGCUUGUGCACUGUGGAUGCGUGAAUAUUUUAGUGUGAAACGUGUUUUUGUCAACAGAGGAUUGAGCAUCA
# B6: chr5:16663783:16663884:-|3pUTR|ENSG00000145555|msi1|FALSE|bound_elsewhere (ssRNA)
# RNA: GGGAGUUCUACAGUCCGACGAUCUGAGGAUACAAAAUUCACAGAUGCUCAAGUCCCUGCUAUACAGUGGUAUAAUAUUUGCAUAGAACCUGCACACAUCUUUCCUUACCCUUUAAAUCAUCUCCAGGUUACAGAUACCUAGCACAACAGAGGAUUGAGCAUCA
# B7: chr1:186359875:186359976:-|CDS|ENSG00000047410|msi1_unk|FALSE|overlapping (ssRNA)
# RNA: GGGAGUUCUACAGUCCGACGAUCGGAAACUCAGGAUCAGUUGCUUUUGGAGAAACUAGAGAACAAAAGAAUUAAUAAGUACCUAGAUGAAAUAGUGAAAGAAGUGGAAGCCAAAGCACCAAUUUUGAAACGCCAGCGUGAGGACAACAGAGGAUUGAGCAUCA
# B8: chr3:97755980:97756081:+|3pUTR|ENSG00000080224|unk|total|mutant (ssRNA)
# RNA: GGGAGUUCUACAGUCCGACGAUCUAAUUAAAAAUCUCUUUCCUACCUUCCGUAAUUUGCCGGAUGAACUGUAUGCAUUCCGACCGAAAUUGCUUUUGUUAAAUUUACAUUUAAACACAUCUUCAUUCACUCCGAGAAGCCAUACAACAGAGGAUUGAGCAUCA
# B9: chr1:32196777:32196878:+|3pUTR|ENSG00000084652|msi1|FALSE|unique (ssRNA)
# RNA: GGGAGUUCUACAGUCCGACGAUCUUUGAAGCUAGUUCAUUGUCCUGCAGGUCCCUUCAUCUUCCAUACCUAGCCCACUCUUUUAGCCCUUACCUUAAAUCUCUCAGAUAAGUUGGUUCACAAAGAAUGUUAAGUACUGAAUCACAACAGAGGAUUGAGCAUCA
# B10: chr2:223975255:223975490:-|3pUTR|ENSG00000135919|msi1|FALSE|bound_elsewhere (ssRNA)
# RNA: GGGAGUUCUACAGUCCGACGAUCUUUAAAUUCUUUUCCCCCAUCCCCCUCCAAAGUCUUGAUAGCAAGCGUUAUUUUGGUGGUAGAAACGGUGAAAUCUCUAGCCUCUUUGUGUUUUUGUUGUUGUUGUUGUUGUUGUUUUAUCAACAGAGGAUUGAGCAUCA
# B11: ENSG00000052841:stop:overlap|stop_codon|ENSG00000052841|stop_codon|NA|stop_codon (ssRNA)
# RNA: GGGAGUUCUACAGUCCGACGAUCAGAACCGAAUCCAGACCAUCCAGUGUCACUUAAUGCUGAAGAAGGGACGGCGCUCUCCUUAGUGCACUUCUUCCUUCUCUCUUUCUCUUUACUCAUGCUCUAAAAAAAAAGAAUAAGAAACAACAGAGGAUUGAGCAUCA
# B12: chr5:136174412:136174513:+|CDS|ENSG00000113658|unk|total|mutant (ssRNA)
# RNA: GGGAGUUCUACAGUCCGACGAUCUAUGUUGGUGGAGAGGUGUAUGCGGAAUGCCUCAGUGACAGCAGCAUAUUUGUACAGAGCCGGAACUGCAACUUUCAUCAUGGCUUUCAUCCCACCACUGUCUGUAAGAUUCCCAGCAGCCAACAGAGGAUUGAGCAUCA
# B13: chr13:110149936:110150037:-|3pUTR|ENSG00000187498|msi1|FALSE|unique (ssRNA)
# RNA: GGGAGUUCUACAGUCCGACGAUCUUCUUGUAUUAUAAUUAAUUUUCUACCCCCAGAGAUAAAUGUUUGUUUAUAUCACUGUCUAGCUGUUUCAAAAUUUAGGUCCCUUGGUCUGUACAAAUAAUAGCAAUGUAAAAAUGGUUUCAACAGAGGAUUGAGCAUCA
# B14: chr12:98549999:98550103:+|3pUTR|ENSG00000120802|unk|FALSE|unique (ssRNA)
# RNA: GGGAGUUCUACAGUCCGACGAUCUGUUUCCCAUACUGUUUUCAGCCUUUUGUUUAUAAUUAGAAAUUGUGAGAAGCUUCAUUUAGUGUUUAAAAAUGUGGGGAGAUAAAUCAGACUUAACAUGUAUGUAAGAUCAAUUCACUUCAACAGAGGAUUGAGCAUCA
# B15: chr2:24000049:24000165:+|3pUTR|ENSG00000173960|unk|FALSE|unique (ssRNA)
# RNA: GGGAGUUCUACAGUCCGACGAUCGUAGCAUAUGACUGGAAACUAUAUUCAGUGCACUUUCUCCAAAAGACUACCCAGAAAAAUAGACUUAUUUUCAAAUACCAGUUAUCAAGAUAUAUUAAAUAGCUGUAUUGUUUAGAAUCUCAACAGAGGAUUGAGCAUCA
# B16: chr12:909583:909684:+|3pUTR|ENSG00000060237|unk|FALSE|bound_elsewhere (ssRNA)
# RNA: GGGAGUUCUACAGUCCGACGAUCUAGCUCUGUCCUUUACUUAUUGAGACACUUUAACUUUUUCCUUUGUAUUUCCAUUGUAUUAGAUAAAUAAAUGUGAAUGUAAAAUUGUAUAAAUUACUGUACUUGAAUACUUCUGUUUCCCAACAGAGGAUUGAGCAUCA
# B17: chr6:57184343:57184440:+|3pUTR|ENSG00000112208|msi1_unk|FALSE|overlapping (ssRNA)
# RNA: GGGAGUUCUACAGUCCGACGAUCUCUUCAGUUUUGUGAAUAACAAAACUAGCAAUAUUUUAAUUAUCUAUCUAGAGAUUUUUUAGAUUGAAUUCUUGUCUUGUACUAGGAUCUAGCAUAUUUCACUAUUCUGUGGAUGAAUACCAACAGAGGAUUGAGCAUCA
# B18: chr12:98549999:98550103:+|3pUTR|ENSG00000120802|unk|total|mutant (ssRNA)
# RNA: B14 RNA with U60C, A61C, U83C, A84C
# B19: chr11:10797513:10797714:-|3pUTR|ENSG00000110321|msi1_unk|FALSE|overlapping (ssRNA)
# RNA: GGGAGUUCUACAGUCCGACGAUCUUCUGCAUAAGGUUUUUUUGUAGUGUAAUGUCUUAAUCAUAGUCUACCAUCAAAUAUUUUAGGAGUAUCUUUAAUGUUUAGAUAGUAUAUUAGCAGCAUGCAAUAAUUACAUCAUAAGUUCAACAGAGGAUUGAGCAUCA
# B20: chrX:129805617:129805718:-|3pUTR|ENSG00000188706|msi1|FALSE|unique (ssRNA)
# RNA: GGGAGUUCUACAGUCCGACGAUCUCUUUUCCCAUUAGAUAUAUGUAAGUAGUUGUAGUAGAGAUAAUAAUUGACAUUUCUCGUAGACUACCCAGAAACUUUUUUAAUACCUGUGCCAUUCUCAAUAAGAAUUUAUGAGAUGCCCAACAGAGGAUUGAGCAUCA
# B21: chr8:116846039:116846140:-|3pUTR|ENSG00000164754|msi1|FALSE|bound_elsewhere (ssRNA)
# RNA: GGGAGUUCUACAGUCCGACGAUCACAUUCAAUAUGAUGUGCCUGUAAACCAAGGAGUUUUCCCCGUUUGUAAAAAGACAUUGUAGAUAAUUGAAUGUUUGAUUUUAGAAAGGUCAUUAGUUUCUUGUUACACAUUUUGUUAGUCAACAGAGGAUUGAGCAUCA
# Molecular target: T1, UNK ZnF1-6 (called full-length) (human, UniProt Q9C0B0 30-357)
# T1 sequence: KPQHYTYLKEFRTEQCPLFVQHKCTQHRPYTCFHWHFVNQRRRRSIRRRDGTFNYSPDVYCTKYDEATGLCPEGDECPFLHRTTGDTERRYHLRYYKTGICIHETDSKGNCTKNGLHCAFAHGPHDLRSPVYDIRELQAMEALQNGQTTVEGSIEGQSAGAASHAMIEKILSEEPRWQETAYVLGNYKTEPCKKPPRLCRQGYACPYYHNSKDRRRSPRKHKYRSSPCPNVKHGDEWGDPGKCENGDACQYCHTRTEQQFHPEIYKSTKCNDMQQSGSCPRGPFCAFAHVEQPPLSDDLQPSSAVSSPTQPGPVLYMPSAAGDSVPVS
# Assay: nsRBNS (natural sequence RNA bind-n-seq); RBNS binding buffer (assumed for nsRBNS): 25 mM Tris pH 7.5, 150 mM KCl, 3 mM MgCl2, 0.01% Triton X-100, 500 ug/ml BSA, 20 U/ml SUPERase-In, 4 C; UNK is unkempt and MSI1 is Musashi-1; names of the RNAs are library labels; protein concentration not given here; high values mean tight binding
row,Binder,binding signal [enrichment R]
1,B1,1.54
2,B2,4.14
3,B3,4.48
4,B4,1.91
5,B5,1.38
6,B6,0.456
7,B7,4.28
8,B8,0.569
9,B9,1.19
10,B10,2.44
11,B11,0.995
12,B12,0.849
13,B13,119
14,B14,6.12
15,B15,3.33
16,B16,12.7
17,B17,6.31
18,B18,0.419
19,B19,1.96
20,B20,101
21,B21,5.22
